From PubChem
Compounds with a hit are over-represented: about 19% of the library has one in this group of screens.
DT40 TDP1 CPT: qHTS for Inhibitors of human tyrosyl-DNA phosphodiesterase 1 (TDP1): qHTS in cells in presence of CPT; Potency, µM (titrated, usually from 46.2 µM), for the others: at the top dose activity change, negative = growth inhibition, usual class: inhibitors; chicken DT40 Tdp1-/-;hTDP1 cells + 20 nM CPT, ATP luminescence, 48 h; 12% of 420,000 active; AID 686979, 2013; also: potency is read from the fitted curve at half-maximal effect; nearly all actives have a fitted effect of over 55% in size
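Chicken DT40 Tdp1-/- cells complemented with human TDP1, 400 cells/well, exposed to compounds plus 20 nM camptothecin for at least 48 h at 37 C; viability read as ATP content by CellTiter-Glo luminescence.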
IL-1B inflam inh: qHTS for Inhibitors of Inflammasome Signaling: IL-1-beta AlphaLISA Primary Screen; 4.7% of 360,000 active; AID 743279, 2014; activity change, % at 57.5 µM; THP-1 LPS/ATP IL-1B secretion, AlphaLISA, 16 h; active compounds read low; in the data active = activity change below about -50%; inconclusive = mostly about -30% to -49%
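Secreted IL-1B measured by AlphaLISA bead assay after 16 h compound exposure of THP-1 cells; compounds (final up to 57.5 uM) added 1 h before LPS (250 ng/mL) and ATP (1.25 mM) stimulation; lower signal means less secretion.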
HT1080-NT tox: qHTS for induction of synthetic lethality in tumor cells producing 2HG: qHTS for the HT-1080-NT fibrosarcoma cell line | HT-1080-NT fibrosarcoma viability, CellTiter-Glo ATP luminescence, 48 h | 1.6% of 360,000 active | Potency, µM (top dose mostly 46.1 µM), for inactives: at the top dose activity, negative = less viability, most hits filed as cytotoxic;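 also: NT is the 2HG producing partner of a matched IDH1 knockdown line; potency is read from the fitted curve at half-maximal effect; 0% = DMSO-treated cells and -100% = media-only wells without cells; nearly all actives have a fitted effect of over 55% in size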
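Toxicity toward the 2HG-producing NT line was scored as %Activity, normalised to DMSO and no-cell wells, from CellTiter-Glo luminescence after 48 hours' treatment.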
HT1080 IDH1KD tx: qHTS for induction of synthetic lethality in tumor cells producing 2HG: qHTS for the HT-1080-IDH1KD cell line; HT-1080 IDH1 knockdown viability, ATP luminescence, 48 h; Potency, µM (top dose mostly 46.1 µM), for the others: at the top dose activity, negative = toxicity, hits mostly cytotoxic; 2% of 360,000 active; AID 686971, 2013;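 also: potency is read from the fitted curve at half-maximal effect; 0% = DMSO wells and -100% = cell-free medium wells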
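In this qHTS, HT-1080 cells depleted of IDH1 are exposed for 48 h at 37 °C to compound titrations. Toxicity is scored from CellTiter-Glo luminescence, with DMSO as full viability and medium alone as none.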
DT40 TDP1 no CPT: qHTS for Inhibitors of human tyrosyl-DNA phosphodiesterase 1 (TDP1): qHTS in cells in absence of CPT; DT40 Tdp1-/- hTDP1 cells, no CPT, ATP luminescence, 48 h; Potency, µM (highest dose often 46.2 µM), inactives show top-dose activity change, negative = growth inhibition, hits mostly inhibitors; 15% of 420,000 active; AID 686978, 2013; also: potency is read from the fitted curve at half-maximal effect; nearly all actives have a fitted effect of over 55% in size
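Cells were dispensed at 400 per well, compounds added by pin tool, plates incubated ≥48 hr at 37 °C, then CellTiter-Glo added for 30 min at room temperature before luminescence reading. Line: DT40 Tdp1-/- complemented with hTDP1; camptothecin omitted.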
* = called active by the depositor; [ ] = remark or other dose. Unless noted, calls follow the shape of the dose curve; as a rule, active = well fitted curve in the direction sought with a large enough effect; inconclusive = small, poorly fitted or top-dose-only effect, or another doubt; inactive = no such curve, though single readings can be large; an effect the other way counts as inactive or inconclusive. Unless noted, % is scaled to controls: 0 for no effect and ±100 for the full control effect.

Screening Cc1cc(C)c(C(=O)/C=C/c2ccco2)c(=O)[nH]1 returned DT40 TDP1 CPT 3%, IL-1B inflam inh inconclusive, HT1080-NT tox 4%, HT1080 IDH1KD tx -2% and DT40 TDP1 no CPT -6%.
For Nc1ncnc2c1nc(Sc1ccc(Cl)cc1)n2[C@@H]1O[C@@H]2COP(=O)(O)O[C@H]2[C@H]1O the results were DT40 TDP1 CPT -14%, IL-1B inflam inh 1, HT1080-NT tox 0%, HT1080 IDH1KD tx -1% and DT40 TDP1 no CPT -9%.
`CCn1c(=S)sc2c(=O)n(CC(=O)Nc3cc(OC)ccc3OC)c(C)nc21` gave DT40 TDP1 CPT inconclusive, IL-1B inflam inh 4, HT1080-NT tox -1%, HT1080 IDH1KD tx 4% and DT40 TDP1 no CPT 18µM*.
Screening CCN(CC)C(=O)c1ccc(-c2nnc(Nc3ccc(C(=O)NC)cc3)c3ccccc23)cc1 returned DT40 TDP1 CPT 15µM*, IL-1B inflam inh -25, HT1080-NT tox -6%, HT1080 IDH1KD tx -5% and DT40 TDP1 no CPT inconclusive.
Screening Fc1ccc2[nH]c(-c3cccs3)cc2c1 returned DT40 TDP1 CPT -6% and DT40 TDP1 no CPT -7%.
C[C@H](N)c1nnc(SCC(=O)c2ccc(Cl)cc2)o1 was read as DT40 TDP1 CPT 4%, IL-1B inflam inh 12, HT1080-NT tox 2%, HT1080 IDH1KD tx -4% and DT40 TDP1 no CPT -1%.
For COc1cc(SC)ccc1C(=O)NNC(=O)c1cc(C)oc1C the results were DT40 TDP1 CPT inconclusive, IL-1B inflam inh -3, HT1080-NT tox 8.2µM*, HT1080 IDH1KD tx 9.2µM* and DT40 TDP1 no CPT 15µM*.
COc1ccccc1N(C)S(=O)(=O)c1ccc(C(=O)N(C)Cc2ccc(OC(F)F)cc2)cc1 was read as DT40 TDP1 CPT 26µM*, IL-1B inflam inh -25, HT1080-NT tox -9%, HT1080 IDH1KD tx -11% and DT40 TDP1 no CPT 23µM*.
Screening CCc1ccc(C(O)c2ncc(-c3cccc(C)c3)[nH]2)cc1 (centres undefined) returned DT40 TDP1 CPT inconclusive, IL-1B inflam inh -13, HT1080-NT tox inconclusive, HT1080 IDH1KD tx -29% and DT40 TDP1 no CPT inconclusive.
For Cc1ccccc1CN1C(=O)c2ccccc2Sc2ccc(C(=O)N3CCCC3)cc21 the results were DT40 TDP1 CPT 21µM* and DT40 TDP1 no CPT 16µM*.
`CCCc1cnc2c(c1SCC(=O)Nc1cccc(C)c1C)c(=O)n(C)c(=O)n2C` gave DT40 TDP1 CPT 2% and DT40 TDP1 no CPT 0%.
Screening CCOC(=O)C1=CCN(S(=O)(=O)c2ccccc2C(=O)OC)C1c1ccc(Cl)cc1 (centres undefined) returned DT40 TDP1 CPT 21µM*, IL-1B inflam inh -24, HT1080-NT tox -10%, HT1080 IDH1KD tx -13% and DT40 TDP1 no CPT 18µM*.
Screening CCOC(=O)C1CCN(C(=O)c2cccc(S(=O)(=O)N3c4ccccc4CC3C)c2)CC1 (centres undefined) returned DT40 TDP1 CPT inconclusive, IL-1B inflam inh 4, HT1080-NT tox 5%, HT1080 IDH1KD tx 7% and DT40 TDP1 no CPT inconclusive.
`CCn1cc(C(=O)OCC(=O)Nc2ccc(S(=O)(=O)N3CCCC3)cc2)c(=O)c2ccc(C)nc21` gave DT40 TDP1 CPT -25%, IL-1B inflam inh -15, HT1080-NT tox 10%, HT1080 IDH1KD tx 14% and DT40 TDP1 no CPT inconclusive.
For c1ccc2c(c1)[nH]c1c(NCC3CCCO3)ncnc12 (centres undefined) the results were DT40 TDP1 CPT inconclusive, IL-1B inflam inh 11, HT1080-NT tox 0%, HT1080 IDH1KD tx inconclusive and DT40 TDP1 no CPT 15µM*.
For CCC(C(=O)NC(C)(C)C)N(Cc1ccc(OC)cc1)C(=O)c1snc(C(N)=O)c1N (centres undefined) the results were DT40 TDP1 CPT -23%, IL-1B inflam inh -3, HT1080-NT tox -1%, HT1080 IDH1KD tx 0% and DT40 TDP1 no CPT inconclusive.
For CCOC(=O)c1ccccc1O the results were DT40 TDP1 CPT 3% and DT40 TDP1 no CPT 14%.
For CCOC(=O)CSc1nnc([C@H](Cc2ccccc2)NC(=O)OC(C)(C)C)o1 the results were DT40 TDP1 CPT -2%, IL-1B inflam inh 6, HT1080-NT tox 8%, HT1080 IDH1KD tx -21% and DT40 TDP1 no CPT -3%.
Screening O=C(C1CCN(S(=O)(=O)c2cccs2)CC1)N1CCN(c2ccccc2O)CC1 returned DT40 TDP1 CPT 15µM*, IL-1B inflam inh -27, HT1080-NT tox 0%, HT1080 IDH1KD tx -9% and DT40 TDP1 no CPT inconclusive.
For COc1ccc(-c2csc3nc(-c4cccnc4)nc(Cl)c23)cc1OC the results were DT40 TDP1 CPT inconclusive, IL-1B inflam inh -87*, HT1080-NT tox -26%, HT1080 IDH1KD tx inconclusive and DT40 TDP1 no CPT inconclusive.
`Cc1ccc(C(C(=O)NCc2ccccc2)N(Cc2cccs2)C(=O)c2ccc3c(c2)OCCO3)cc1` (centres undefined) gave DT40 TDP1 CPT 9.2µM*, IL-1B inflam inh -7, HT1080-NT tox inconclusive, HT1080 IDH1KD tx inconclusive and DT40 TDP1 no CPT 3.7µM*.
O=S(=O)(c1ccc(Cl)cc1)c1nc(-c2ccco2)oc1SCc1ccccc1F was read as DT40 TDP1 CPT 23µM* and DT40 TDP1 no CPT 16µM*.
Screening Oc1ccc(CNc2ccc(F)cc2)c2cccnc12 returned DT40 TDP1 CPT 2.9µM*, IL-1B inflam inh -3, HT1080-NT tox 18µM*, HT1080 IDH1KD tx 18µM* and DT40 TDP1 no CPT 1.6µM*.
For Cc1ccc([C@@H]2CC=C(C(=O)O)[C@H](c3ccc(Cl)cc3)N2S(=O)(=O)c2ccccc2C)cc1 the results were DT40 TDP1 CPT -16%, IL-1B inflam inh 40, HT1080-NT tox -10%, HT1080 IDH1KD tx -21% and DT40 TDP1 no CPT -10%.
For COc1ccc(Cn2c(=O)c3oc4ccccc4c3n(CC(=O)Nc3c(C)cccc3C)c2=O)cc1 the results were DT40 TDP1 CPT 7.3µM* and DT40 TDP1 no CPT 5.8µM*.
`COc1cccc(C(=O)NCC(=O)N2CCC3(CC2)NCCc2[nH]cnc23)c1OC` gave DT40 TDP1 CPT -2%, IL-1B inflam inh -1, HT1080-NT tox 12%, HT1080 IDH1KD tx -1% and DT40 TDP1 no CPT 24%.
